Results filed as inconclusive are left out. The source holds several records for some structures; these can differ, active in one and inactive in another. Calls of active or inactive are those of the source. The calls were made as follows, unless noted: active = hit-call score of the fitted dose curve at least 0.9, where 1 is the maximum; inactive = score below 0.9.
Tests used:
[1] = tested on: DIO3 (gene 1735); assay: CCTE_GLTED_hDIO3: CCTE's human Deiodinase 3 (DIO3) Inhibition Assay, Great Lakes Toxicology and Ecology Division (GLTED) Lab (AID 2284055; active = hit-call score of the fitted dose curve at least 0.9, where 1 is the maximum;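 as to AC50: potency is for inhibition seen as loss of released iodide signal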)
Summary of the method: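 Inhibition is read as reduced iodide release, measured spectrophotometrically by the Sandell-Kolthoff cerium/arsenic reaction. Adenovirus-expressed human DIO3 enzyme is exposed to chemical for 3 h, n=3 plates. Iodinated chemicals, nitrite, iron or thiocyanate may interfere.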

[2] = CCTE_Shafer_MEA_dev_spike_duration_mean: CCTE's Neural Network Formation Assay for Mean Spike Duration, Shafer Lab (AID 2284051);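 also: mean network spike duration pooled as area under curve over DIV 5 to 12 recordings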;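 as to AC50: potency for a decrease in mean network spike duration versus DMSO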
Summary of the method: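 With DMSO as baseline, loss of mean network spike duration was scored from extracellular recordings of rat cortical neurons on MEA plates. Exposure spanned plating to DIV 12; the four recording days were collapsed into one AUC value.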

[3] = CCTE_Shafer_MEA_dev_network_spike_duration_std: CCTE's Neural Network Formation Assay for Standard Deviation of Network Spike Duration, Shafer Lab (AID 2284052);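 also: area under curve of spike duration SD across recording days 5 to 12; hits are decreases in network spike duration SD versus DMSO vehicle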
Summary of the method: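 Developing networks of rat cortical neurons were exposed over twelve days in vitro on 48-well MEA plates. Trapezoidal AUC of recordings (DIV 5–12) was analysed for signal loss relative to DMSO vehicle.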

[4] = CCTE_Shafer_MEA_dev_per_network_spike_spike_number_mean: CCTE's Neural Network Formation Assay for Mean Number of Spikes in a Network Spike, Shafer Lab (AID 2284053);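 as to AC50: fitted as decrease in spikes per network spike relative to DMSO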
Summary of the method: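 First, rat cortical cells (1.5 x 10^5/well) were seeded onto MEA wells; second, dosing began at plating and was refreshed on DIV 5 and 9; finally, network-spike spike counts across DIV 5–12 were summarized as AUC.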

[5] = CCTE_Shafer_MEA_dev_per_network_spike_spike_percent: CCTE's Neural Network Formation Assay for Percent of Spikes in a Network Spike, Shafer Lab (AID 2284054)
Summary of the method: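 Metric: fraction of spikes falling in a 0.05 s window at network-spike peaks. Recordings were made on days 5, 7, 9 and 12 and collapsed by trapezoidal AUC. Cultures were rat cortical neurons on MEA plates, dosed continuously from plating, re-dosed at media changes.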

[6] = CCTE_Shafer_MEA_dev_mutual_information_norm: CCTE's Neural Network Formation Assay for Mutual Information Normalization, Shafer Lab (AID 2284091);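 as to AC50: mutual information between electrodes summarised as area under curve across four recording days; potency is for a decrease in mutual information relative to DMSO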
Summary of the method: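 Shared information across electrodes, tracked on days 5, 7, 9 and 12 of network development and collapsed as trapezoidal area under the curve. Rat cortical cultures were treated continuously from plating, with treatment renewed at feeds on DIV 5 and 9; DMSO baseline, negative-direction fit.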

[7] = CCTE_Shafer_MEA_dev_correlation_coefficient_mean: CCTE's Neural Network Formation Assay for Mean Correlation Coefficient, Shafer Lab (AID 2284093);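 as to AC50: well mean pairwise spike train correlation integrated as AUC over recording days 5 to 12; potency fitted for loss of correlation relative to DMSO vehicle wells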
Summary of the method: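 Extracellular firing from rat cortical networks on 48-well MEAs, DMSO-referenced, negative fitting direction. Compound present from plating to DIV12; mean pairwise correlation per well integrated over DIV5–12 recordings by trapezoidal AUC.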

[8] = CCTE_Shafer_MEA_dev_LDH: CCTE's Lactate Dehydrogenase Assay for Cytotoxicity in the Neural Network Formation Assay, Shafer Lab (AID 2284068; active = hit-call score of the fitted dose curve at least 0.9, where 1 is the maximum;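 also: exposure for twelve days from plating with re-dosing on DIV 5 and 9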)
Summary of the method: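 Developing rat cortical networks on MEA plates are exposed to compound for 12 days from plating. LDH activity is measured spectrophotometrically, with DMSO as baseline.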

[9] = CCTE_Shafer_MEA_dev_AB: CCTE's Alamar Blue Assay for Cytotoxicity in the Neural Network Formation Assay, Shafer Lab (AID 2284083; active = hit-call score of the fitted dose curve at least 0.9, where 1 is the maximum;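 also: resazurin reduction fluorescence as viability of cultured neurons; twelve days of exposure from plating with re-dosing on DIV 5 and 9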)
Summary of the method: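 Cytotoxicity companion to the developmental MEA: primary rat cortical neurons, 12-day exposure starting day 0, compound refreshed DIV 5 and 9; resazurin fluorescence, fitted against DMSO vehicle.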

[10] = IUF_NPC1b_proliferation_BrdU_72hr: Leibniz Research Institute for Environmental Medicine (IUF) 72-hour Neural Progenitor Cell Bromodeoxyuridine (BrdU) Proliferation Assay (NPC1b) (AID 2284207)
Summary of the method: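 Human fetal cortex-derived (GW 16-19) neural progenitor spheres, 0.25-0.35 mm, one per well in EGF/FGF proliferation medium, exposed to compound for 72 h at 37C, pH 7.2-7.6. BrdU incorporation over the final 16 h read by luminescence ELISA, relative to DMSO.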

[11] = IUF_NPC1a_proliferation_area_72hr: Leibniz Research Institute for Environmental Medicine (IUF) 72-hour Neural Progenitor Cell Proliferation Area Assay (NPC1a) (AID 2284208)
Summary of the method: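 hNPC spheres (human fetal cortex, GW 16-19), one per poly-Hema U-bottom well; EGF+FGF medium; dosed day 0, no re-dosing; 72 h, 37C, 5% CO2; phase-contrast sphere area; DMSO = baseline; minus-GF = positive ctrl.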

[12] = IUF_NPC1_viability_72hr: Viability Assessment at 72 hours in the Leibniz Research Institute for Environmental Medicine (IUF) Neural Progenitor Cell Proliferation Assay (NPC1) (AID 2284209)
Summary of the method: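 Viability was measured by resazurin-to-resorufin fluorescence (alamar blue) after 72 h of continuous exposure without compound renewal. Each well held one hNPC sphere (gestational week 16-19 fetal cortex, 0.25-0.35 mm) cultured in EGF/FGF proliferation medium at 37C and pH 7.2-7.6.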

[13] = CCTE_Mundy_HCI_Cortical_Synap_Neur_Matur_NeuriteSpotCountPerNeuriteLength: CCTE's Synaptogenesis and Neurite Maturation Assay in rat cortical cells for Neurite Spot Count per Neurite Length, Mundy Lab (AID 2284210)
Summary of the method: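 Synaptophysin spots per unit neurite length, measured by automated imaging of MAP2/synaptophysin/Hoechst-stained neurons. Cultures from rat cortex received chemical at DIV 7 with media change through DIV 12; glial growth arrested by AraC at DIV 5; DMSO baseline.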

[14] = CCTE_Mundy_HCI_Cortical_NOG_NeuriteLength: CCTE's Neurite Outgrowth Assay in rat cortical cells for Neurite Length, Mundy Lab (AID 2284213)
Summary of the method: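 First, rat primary cortical cells were plated and, 2 h later, given test chemical as a 1/10 dilution. Finally, βIII-tubulin immunostaining enabled automated imaging of neurite length.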

[15] = CCTE_Mundy_HCI_Cortical_Synap_Neur_Matur_NeuriteLength: CCTE's Synaptogenesis and Neurite Maturation Assay in rat cortical cells for Neurite Length, Mundy Lab (AID 2284214)
Summary of the method: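 Neurite length quantified by automated high-content imaging of MAP2, synaptophysin and Hoechst staining. Rat cortical cells received chemical from DIV 7 to DIV 12 […], glial growth arrested by AraC at DIV 5; DMSO baseline.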

[16] = CCTE_Mundy_HCI_Cortical_Synap_Neur_Matur_NeuriteSpotCountPerNeuron: CCTE's Synaptogenesis and Neurite Maturation Assay in rat cortical cells for Neurite Spot Count per Neuron Count, Mundy Lab (AID 2284215)
Summary of the method: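 Read-out: neurite-associated synaptophysin puncta per neuron, imaged by high-content analysis after MAP2, synaptophysin and Hoechst staining. Rat primary cortical cultures, dosed DIV 7 through DIV 12; DMSO served as baseline.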

[17] = CCTE_Shafer_MEA_acute_LDH: CCTE's Lactate Dehydrogenase Assay for Cytotoxicity in the Neural Acute Assay, Shafer Lab (AID 2284086; active = hit-call score of the fitted dose curve at least 0.9, where 1 is the maximum;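 also: active means LDH release rises above DMSO vehicle level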)
Summary of the method: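 LDH released during 40 min compound exposure of primary rat cortical cultures, quantified by absorbance at 490 nm in collected medium. Fitting direction positive versus DMSO vehicle.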

[18] = UKN2_HCS_IMR90_neural_migration: University of Konstanz (UKN) Leist Lab Neural Crest Cell Migration Assay in human induced IMR90 Pluripotent Stem Cells (UKN2) (AID 2284204); conditions: actives raise or lower the signal
Summary of the method: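 High-content imaging of calcein-AM and Hoechst stained cells quantifies migration into a stopper-defined gap after 24 h compound exposure. Neural crest cells from IMR90 iPSC migrated 24 h in EGF/FGF N2-S medium before dosing; DMSO baseline.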

[19] = CCTE_Mundy_HCI_Cortical_Synap_Neur_Matur_BPCount: CCTE's Synaptogenesis and Neurite Maturation Assay in rat cortical cells for Branch Point Count, Mundy Lab (AID 2284211)
Summary of the method: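 HCI read-out of branch points from MAP2/synaptophysin/Hoechst immunofluorescence; rat cortical cultures, AraC DIV 5, dosing DIV 7, fixed DIV 12; fit in positive direction vs DMSO baseline.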

[20] = CCTE_Mundy_HCI_Cortical_NOG_NeuriteCount: CCTE's Neurite Outgrowth Assay in rat cortical cells for Neurite Count, Mundy Lab (AID 2284212);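 also: cells fixed about two days after chemical exposure began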
Summary of the method: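 Rat cortical primary cells; compound added 2 h post-plating, 1/10 dilution of working solution. Anti-betaIII-tubulin/AF488 ICC; ArrayScan neurite count vs DMSO.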

Measured: AC50

C=C(C)C(=O)OCC(F)(F)C(F)(F)C(F)(F)F
inactive: [1]

O=C(O)C(F)(F)C(F)(F)C(F)(F)C(F)(F)C(F)(F)C(F)(F)C(F)(F)C(F)(F)C(F)(F)C(F)(F)C(F)(F)C(F)(F)C(F)(F)F
active: [1] 33.1 µM

O=S(=O)(OCCOC(F)(F)F)C(F)(F)F
inactive: [2] | [3] | [4] | [5] | [6] | [7]

OCCCC(F)(F)C(F)(F)C(F)(F)F
inactive: [2] | [3] | [4] | [5] | [8] | [6] | [7]

OC[C@@H](O)[C@@H](O)[C@H](O)[C@@H](O)CO
not listed: [1] | [17] | [18] | [19] | [20]
inactive: all other assays above

CC(C)(C)C(=O)CC(=O)C(F)(F)C(F)(F)C(F)(F)F
inactive: [3] | [6]
active: [2] 26 µM | [4] 25.3 µM | [5] 22.5 µM | [8] 21.9 µM | [9] 23.9 µM | [7] 24.1 µM

CCCCC(CC)COP(=O)(O)OCC(CC)CCCC (stereo not drawn)
inactive: [17]

CC(Cc1ccc(O)c(O)c1)C(C)Cc1ccc(O)c(O)c1 (stereo not drawn)
active: [1] 0.0863 µM

OCC(F)(F)C(F)(F)C(F)(F)C(F)(F)C(F)(F)C(F)F
inactive: [2] | [3] | [4] | [5] | [8] | [9] | [6] | [7]

NC(=O)C(F)(F)C(F)(F)C(F)(F)C(F)(F)F
inactive: [2] | [3] | [4] | [5] | [6] | [7]

c1ccc(B(c2ccccc2)c2ccccc2)cc1
active: [1] 100 µM

O=C(O)C(F)(F)C(F)(F)C(F)(F)F
inactive: [2] | [3] | [4] | [5] | [8] | [6] | [7]

O=S(=O)(OCC(F)F)C(F)(F)F
inactive: [2] | [3] | [4] | [5] | [8] | [6] | [7]

FC(F)(F)C(F)(F)C(F)(F)C(F)(F)C(F)(F)C(F)(F)CC1CO1 (stereo not drawn)
inactive: [2] | [3] | [4] | [5] | [6] | [7]

CC(CCl)OP(=O)(OC(C)CCl)OC(C)CCl (stereo not drawn)
active: [2] 50 µM | [4] 50 µM | [5] 50 µM | [8] 50 µM
inactive: [2] | [3] | [4] | [5] | [8] | [9] | [6] | [7] | [18] | [10] | [11] | [12] | [13] | [19] | [20] | [14] | [15] | [16]

FC(F)(F)C(F)(F)CNCC(F)(F)C(F)(F)F
inactive: [2] | [3] | [4] | [5] | [6] | [7]

FC(F)(F)C(F)(F)C(F)(F)C(F)(F)C(F)(F)CCI
active: [2] 15 µM | [4] 15 µM | [8] 21.8 µM | [9] 23.9 µM | [7] 25.2 µM
inactive: [3] | [5] | [6]

O=P(O)(O)OCCC(F)(F)C(F)(F)C(F)(F)C(F)(F)C(F)(F)C(F)(F)F
inactive: [2] | [3] | [4] | [5] | [6] | [7]
active: [8] 21.5 µM | [9] 24.7 µM

C=CC(=O)OCC(F)(F)C(F)(F)C(F)(F)C(F)(F)COC(=O)C=C
active: [2] 7.64 µM | [4] 4.18 µM | [5] 4.37 µM | [1] 32.8 µM | [8] 4.28 µM | [9] 4.78 µM | [6] 2.2 µM | [7] 4.1 µM
inactive: [3]

CCN(Cc1cccc(S(=O)(=O)O)c1)c1ccc(C(=C2C=CC(=[N+](CC)Cc3cccc(S(=O)(=O)O)c3)C=C2)c2ccc(O)cc2S(=O)(=O)[O-])cc1
active: [1] 51.3 µM

OCC(F)(F)C(F)(F)C(F)(F)F
inactive: [2] | [3] | [4] | [5] | [9] | [6] | [7]

COC(=O)CCC(F)(F)C(F)(F)C(F)(F)C(F)(F)F
inactive: [2] | [3] | [4] | [5] | [8] | [6] | [7]

O=C(O)C(F)(F)C(F)(F)C(F)(F)C(F)(F)C(F)(F)C(F)(F)C(F)(F)C(F)(F)C(F)(F)C(F)(F)C(F)(F)C(F)(F)F
active: [1] 32.8 µM

Cc1ccc(S(=O)(=O)OCC(F)(F)C(F)(F)C(F)(F)C(F)(F)C(F)(F)C(F)F)cc1
inactive: [2] | [3] | [4] | [5] | [8] | [6] | [7]

O=C(O)C(F)(F)C(F)(F)C(F)(F)C(F)(F)C(F)(F)C(F)(F)C(F)(F)C(F)(F)Cl
inactive: [2] | [3] | [4] | [5] | [8] | [6] | [7]

O=C(O)C(F)(F)C(F)(F)C(F)(F)C(F)(F)C(F)(F)C(F)(F)C(F)(F)C(F)(F)C(F)(F)C(F)F
active: [1] 138 µM
inactive: [2] | [3] | [4] | [5] | [8] | [9] | [6] | [7]

N=C(N)C(F)(F)C(F)(F)C(F)(F)C(F)(F)C(F)(F)C(F)(F)C(F)(F)F
inactive: [2] | [3] | [4] | [5] | [6]
active: [8] 24.5 µM | [9] 23.9 µM | [7] 15 µM

CCCCCCOC(=O)c1ccccc1O
inactive: [17]

O=C(O)C(F)(F)C(F)(F)C(F)F
inactive: [2] | [3] | [4] | [5] | [8] | [6] | [7]

OCC(F)(F)C(F)(F)C(F)(F)C(F)F
inactive: [2] | [3] | [4] | [5] | [8] | [9] | [6] | [7]

O=C(O)C=C(C(F)(F)F)C(F)(F)F
inactive: [2] | [3] | [4] | [5] | [8] | [6] | [7]

Source: PubChem BioAssay (EPA / NIEHS)
